Data: ChEMBL document CHEMBL3988442, “University of Dundee, Small-Polar-MMV Screening Library” (2021)

What was measured:
[1] = target: T1, Aspartate--tRNA(Asp/Asn) ligase (Mycobacterium tuberculosis (strain ATCC 25618 / H37Rv)) (UniProt P9WFW3); test: Assay for Asp RNA synthetase-1 from Mycobacterium tuberculosis; assay type: functional; parameters: scale not given: direction of the effect not stated beside the values; conditions: 30 µM; also: in the data most compounds retested in dose-response had high values
T1 sequence (whole entry): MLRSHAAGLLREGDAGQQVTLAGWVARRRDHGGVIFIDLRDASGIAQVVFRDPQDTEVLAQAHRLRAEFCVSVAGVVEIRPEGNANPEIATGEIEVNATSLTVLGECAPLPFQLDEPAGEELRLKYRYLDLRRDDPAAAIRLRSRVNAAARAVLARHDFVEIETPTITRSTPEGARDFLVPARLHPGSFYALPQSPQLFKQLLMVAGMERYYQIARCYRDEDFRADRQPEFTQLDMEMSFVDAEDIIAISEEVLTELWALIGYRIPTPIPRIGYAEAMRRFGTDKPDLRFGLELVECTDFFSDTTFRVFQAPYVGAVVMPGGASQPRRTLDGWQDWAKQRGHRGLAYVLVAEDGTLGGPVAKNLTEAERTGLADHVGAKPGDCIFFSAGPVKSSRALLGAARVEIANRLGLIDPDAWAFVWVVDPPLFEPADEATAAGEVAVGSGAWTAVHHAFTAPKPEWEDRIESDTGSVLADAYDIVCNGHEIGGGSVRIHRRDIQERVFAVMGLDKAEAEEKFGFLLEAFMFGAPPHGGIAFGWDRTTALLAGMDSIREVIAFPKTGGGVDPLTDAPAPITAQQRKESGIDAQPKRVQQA

[2] = target: Shiga toxin 2 (Escherichia coli O157:H7) (UniProt P09385+P09386); test: E. coli 0.157:H7 Shiga Toxin SOP - stx2 screening assay; assay type: functional; parameters: scale not given: direction of the effect not stated beside the values; conditions: 30 µM

**Q.** For `COc1cc(C(=O)N2CCCC(CNS(C)(=O)=O)C2)cc(OC)c1C` (centres undefined), which Percent Effect [1] is on record?
**A.** Its Percent Effect is -4.03%.

**Q.** What about the Percent Effect [2] of the same compound?
**A.** Its Percent Effect is 25.9%.

**Q.** What does the source list for `Cc1ccc2c(c1)C1(CCNCC1)CN2C(=O)CN(C)C`?
**A.** Percent Effect [1]: -0.657%; Percent Effect [2]: 6.1%

**Q.** For `Cc1nc(C)n(CC2CCCN(CCc3ccccn3)C2)n1` (centres undefined), which Percent Effect [1] is on record?
**A.** Its Percent Effect is -0.8%.

**Q.** What about the Percent Effect [2] of the same compound?
**A.** The Percent Effect was -46.3%.

**Q.** Which results are given for `CCCNC(=O)C1CCN(Cc2csc(C(C)(C)C)n2)CC1`?
**A.** Percent Effect [1]: -0.628%; Percent Effect [2]: 7.25%

**Q.** Which results are given for `Cc1cc(-c2cnc(NC3CCCC3)nc2-c2ccoc2C)on1`?
**A.** Percent Effect [1]: 3.94%; Percent Effect [2]: -25.8%

**Q.** Which results are given for `Cc1[nH]ccc1C(=O)Nc1cccc(CN2CCC(CO)CC2)c1`?
**A.** Percent Effect [1]: -1.71%; Percent Effect [2]: -43.9%

**Q.** Which results are given for `C=C(C)COCCNC(=O)C1CCCN1C(C)=O` (centres undefined)?
**A.** Percent Effect [1]: -3.43%; Percent Effect [2]: -6.8%

**Q.** What does the source list for `CCn1nc(C)cc1C(=O)Nc1cc(F)ccc1OCC1CCCO1` (centres undefined)?
**A.** Percent Effect [1]: -3.81%; Percent Effect [2]: 34.1%

**Q.** Which results are given for `Nc1nc(CN2CCCC(Cn3cncn3)C2)nc2ccccc12` (centres undefined)?
**A.** Percent Effect [1]: 0.466%; Percent Effect [2]: -13.2%

**Q.** Which Percent Effect [1] does the source give for `CC1(C)CN(C(=O)NCCc2ccn(-c3ccccc3)n2)CCO1` here?
**A.** Its Percent Effect is 2.57%.

**Q.** And the Percent Effect [2]?
**A.** Its Percent Effect is 16.6%.

**Q.** What does the source list for `Cc1noc2ncc(C(=O)NCC3CCOC3)cc12` (centres undefined)?
**A.** Percent Effect [1]: -2.88%; Percent Effect [2]: 16.2%

**Q.** Which Percent Effect [1] does the source give for `O=C(O)C1(Cc2cccc(-c3ccc(F)c(F)c3)c2)CCOCC1` here?
**A.** Its Percent Effect is 4.93%.

**Q.** What about the Percent Effect [2] of the same compound?
**A.** The Percent Effect was 7.92%.

**Q.** How did the Percent Effect [1] turn out when `Cc1cccnc1CNCC1(O)CCCN(CC2CCCCC2)C1=O` (centres undefined) was run?
**A.** The Percent Effect was -2.28%.

**Q.** And the Percent Effect [2]?
**A.** Its Percent Effect is 13.1%.

**Q.** For `CCC1=N[C@@]2(CC[C@@H]3CN(S(=O)(=O)CC(C)C)C[C@@H]32)C(=O)N1C`, which Percent Effect [1] is on record?
**A.** Its Percent Effect is 0.189%.

**Q.** And the Percent Effect [2]?
**A.** The Percent Effect was -1.16%.

**Q.** `Cc1cncc(C2CCCN(C(=O)c3cccn3C)C2)n1` (centres undefined) was tested. Which Percent Effect [1] did it give?
**A.** The Percent Effect was 1.84%.

**Q.** What about the Percent Effect [2] of the same compound?
**A.** The Percent Effect was -12.2%.

**Q.** Which Percent Effect [1] does the source give for `CN1CC2(CCN(Cc3ccoc3)CC2)COc2ccccc2S1(=O)=O` here?
**A.** Its Percent Effect is -0.268%.

**Q.** What about the Percent Effect [2] of the same compound?
**A.** Its Percent Effect is -18.6%.

**Q.** For `CN(C)c1cncc(C2CCN(CCO)CC2)n1`, which Percent Effect [1] is on record?
**A.** Its Percent Effect is -2.69%.

**Q.** And the Percent Effect [2]?
**A.** Its Percent Effect is -4.99%.

**Q.** Which Percent Effect [1] does the source give for `Cc1ccsc1C(=O)N1CC(C(=O)N2CCOCC2)C2(CCOCC2)C1` (centres undefined) here?
**A.** The Percent Effect was 7.88%.

**Q.** And the Percent Effect [2]?
**A.** The Percent Effect was -8.92%.

**Q.** Which results are given for `O=C(c1ccc(F)cc1)N1CCC2(CCCN2CC2CC2)CC1`?
**A.** Percent Effect [1]: -2.16%; Percent Effect [2]: -20.9%

**Q.** With `CC(C)c1nn(C)c(N(C)C)c1CNCCC(=O)N(C)C` as the compound, how does the Percent Effect [1] read?
**A.** Its Percent Effect is -4.3%.

**Q.** And the Percent Effect [2]?
**A.** Its Percent Effect is 10.1%.

**Q.** `CN(C)C(=O)N1CCN(Cc2noc(Cc3ccccc3)n2)CC1` was tested. Which Percent Effect [1] did it give?
**A.** Its Percent Effect is 0.542%.

**Q.** And the Percent Effect [2]?
**A.** The Percent Effect was 8.78%.

**Q.** `CCS(=O)(=O)N1CCOC2(CCCN(c3ccc(C)nn3)C2)C1` (centres undefined) was tested. Which Percent Effect [1] did it give?
**A.** Its Percent Effect is 3.41%.

**Q.** And the Percent Effect [2]?
**A.** Its Percent Effect is -15.9%.

**Q.** How did the Percent Effect [1] turn out when `CS(=O)(=O)c1ccccc1C(=O)NCCCN1CCc2ccccc2C1` was run?
**A.** Its Percent Effect is -6.45%.

**Q.** And the Percent Effect [2]?
**A.** Its Percent Effect is -24.7%.

**Q.** Which Percent Effect [1] does the source give for `CCn1cnnc1CNC(=O)c1ccc(Cl)cc1F` here?
**A.** The Percent Effect was 1.24%.

**Q.** What about the Percent Effect [2] of the same compound?
**A.** Its Percent Effect is -53.7%.

**Q.** With `CC(C)Cc1cc(NC(=O)c2ccc[nH]2)n(C)n1` as the compound, how does the Percent Effect [1] read?
**A.** Its Percent Effect is -0.121%.

**Q.** And the Percent Effect [2]?
**A.** The Percent Effect was 7.24%.

**Q.** Which results are given for `Cc1n[nH]c(C2CN(C(=O)c3cnc[nH]3)CCO2)n1` (centres undefined)?
**A.** Percent Effect [1]: 1.76%; Percent Effect [2]: 23.8%

**Q.** For `Cc1oncc1C(=O)N1CCC2(CCN(Cc3ccccn3)C2=O)C1` (centres undefined), which Percent Effect [1] is on record?
**A.** Its Percent Effect is -2.39%.

**Q.** And the Percent Effect [2]?
**A.** Its Percent Effect is -12.9%.

**Q.** With `CN1C(=O)C(C)(C)COc2cc(NS(=O)(=O)Cc3ccccc3)ccc21` as the compound, how does the Percent Effect [1] read?
**A.** Its Percent Effect is -4.77%.

**Q.** What about the Percent Effect [2] of the same compound?
**A.** Its Percent Effect is 14.9%.

**Q.** `Cc1nc(C2CCCN(C(=O)c3cc(Cl)c[nH]3)C2)no1` (centres undefined) was tested. Which Percent Effect [1] did it give?
**A.** The Percent Effect was -3.91%.

**Q.** What about the Percent Effect [2] of the same compound?
**A.** The Percent Effect was 0.906%.

**Q.** For `Cc1cn2c(n1)CCC(NC(=O)CCn1ccnn1)C2` (centres undefined), which Percent Effect [1] is on record?
**A.** The Percent Effect was -3.77%.

**Q.** What about the Percent Effect [2] of the same compound?
**A.** Its Percent Effect is 19.8%.

**Q.** `Cc1ccn(-c2ccccc2NCc2ccccn2)n1` was tested. Which Percent Effect [1] did it give?
**A.** Its Percent Effect is 0.661%.

**Q.** What about the Percent Effect [2] of the same compound?
**A.** The Percent Effect was 4.81%.

**Q.** With `CSc1ncccc1C(=O)N1C[C@H]2CC[C@@H]1CN(c1cnccn1)C2` as the compound, how does the Percent Effect [1] read?
**A.** The Percent Effect was 7.16%.

**Q.** What about the Percent Effect [2] of the same compound?
**A.** Its Percent Effect is -42.6%.

**Q.** `Cn1ccc(CN2CCC(CCc3ccc(O)cc3)CC2)cc1=O` was tested. Which Percent Effect [1] did it give?
**A.** The Percent Effect was -1.67%.

**Q.** What about the Percent Effect [2] of the same compound?
**A.** The Percent Effect was -46.5%.

**Q.** `O=C1CN(Cc2nnc(-c3ccccc3Br)o2)CCN1` was tested. Which Percent Effect [1] did it give?
**A.** The Percent Effect was -4.51%.

**Q.** What about the Percent Effect [2] of the same compound?
**A.** The Percent Effect was -24.1%.

**Q.** How did the Percent Effect [1] turn out when `CCN(C(=O)CN(C)C(c1cccc(F)c1)c1ccccn1)C1CC1` (centres undefined) was run?
**A.** The Percent Effect was -2.49%.

**Q.** And the Percent Effect [2]?
**A.** The Percent Effect was 8.33%.

**Q.** For `COC(=O)CNC(=O)CSCc1nc(O)c2cc(C(C)C)sc2n1`, which Percent Effect [1] is on record?
**A.** The Percent Effect was -0.639%.

**Q.** And the Percent Effect [2]?
**A.** The Percent Effect was -7.38%.

**Q.** What does the source list for `CN(CCC(F)(F)F)C(=O)C1CCCN1C(=O)OC(C)(C)C` (centres undefined)?
**A.** Percent Effect [1]: 4.8%; Percent Effect [2]: -21.4%
